Data: PubChem BioAssay (EPA / NIEHS)
Results filed as inconclusive are left out. Calls of active or inactive are those of the source. The calls were made as follows, unless noted: active = hit-call score of the fitted dose curve at least 0.9, where 1 is the maximum; inactive = score below 0.9.

Assays:
[1] = read-out: Nuclear factor erythroid 2-related factor 2 (Homo sapiens) (UniProt Q16236); assay: LTEA_HepaRG_NFE2L2: Life Technologies and Expression Analysis (LTEA) Assay for Nuclear factor erythroid 2-related factor 2 (NFE2L2) Transcription Factor using HepaRG (AID 2283527); conditions: mRNA level, 48 h; actives raise or lower the signal
Outline: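 Differentiated human HepaRG cells, serum-free induction medium, exposed 48 h in duplicate to eight half-log concentrations up to 100 uM in 0.5% DMSO. NFE2L2 mRNA by Fluidigm TaqMan qRT-PCR, normalised to ACTB, GAPDH, POLR2A; bidirectional change versus DMSO.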

[2] = read-out: succinate dehydrogenase complex iron sulfur subunit B (SDHB), SDHB (gene 6390); assay: LTEA_HepaRG_SDHB: Life Technologies and Expression Analysis (LTEA) Assay for succinate dehydrogenase complex iron sulfur subunit B (SDHB) using HepaRG (AID 2283528); conditions: mRNA level, 48 h; actives raise or lower the signal
Outline: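 Readout is SDHB transcript level by qRT-PCR, normalised to three housekeeping genes and fitted bidirectionally against 0.5% DMSO vehicle. Human HepaRG cells were treated for 48 h at up to 100 uM.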

[3] = read-out: Signal transducer and activator of transcription 3 (Homo sapiens) (UniProt P40763); assay: LTEA_HepaRG_STAT3: Life Technologies and Expression Analysis (LTEA) Assay for Signal transducer and activator of transcription (STAT3) using HepaRG (AID 2283529); conditions: mRNA level, 48 h; actives raise or lower the signal
Outline: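 Differentiated HepaRG cells, serum-free induction medium, dosed 48 h in duplicate, 8 half-log concentrations from 100 uM in 0.5% DMSO. STAT3 mRNA by qRT-PCR, normalised to ACTB, GAPDH, POLR2A; bidirectional fit versus DMSO.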

[4] = read-out: solute carrier (SLCO1B1), SLCO1B1 (gene 10599); assay: LTEA_HepaRG_SLCO1B1: Life Technologies and Expression Analysis (LTEA) Assay for solute carrier (SLCO1B1) using HepaRG (AID 2283530); conditions: mRNA level, 48 h; actives raise or lower the signal
Outline: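 Gain or loss of SLCO1B1 mRNA is fitted against the 0.5% DMSO vehicle in human HepaRG liver cells treated 48 h at up to 100 uM in half-log steps. Expression comes from qRT-PCR normalized to endogenous controls.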

[5] = read-out: sulfotransferase 2A1 (SULT2A1), SULT2A1 (gene 6822); assay: LTEA_HepaRG_SULT2A1: Life Technologies and Expression Analysis (LTEA) Assay for sulfotransferase 2A1 (SULT2A1) using HepaRG (AID 2283531); conditions: mRNA level, 48 h; actives raise or lower the signal
Outline: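 Cells were plated and cultured 48 h, switched to serum-free induction medium, then dosed in duplicate for 48 h (8 concentrations, max 100 uM). RNA was isolated and SULT2A1 expression measured by qRT-PCR; gain or loss of signal fitted relative to DMSO.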

[6] = read-out: Transforming Growth Factor (TGFA), TGFA (gene 7039); assay: LTEA_HepaRG_TGFA: Life Technologies and Expression Analysis (LTEA) Assay for Transforming Growth Factor (TGFA) using HepaRG (AID 2283532); conditions: mRNA level, 48 h; actives raise or lower the signal
Outline: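 Differentiated HepaRG cells exposed 48 hours in serum-free induction medium, 0.5% DMSO vehicle, 8-point half-log series from 100 uM, in duplicate. TGFA mRNA by TaqMan qRT-PCR, normalised to ACTB, GAPDH, POLR2A; bidirectional fit versus DMSO.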

TIMP1, TIMP1 (gene 7076) = assay: LTEA_HepaRG_TIMP1: Life Technologies and Expression Analysis (LTEA) Assay for TIMP1 using HepaRG (AID 2283534); conditions: mRNA level, 48 h; actives raise or lower the signal
Outline: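 We dosed human liver HepaRG cultures for 48 hours with up to 100 uM test chemical and measured TIMP1 expression by qRT-PCR. Activity in either direction is fitted relative to the 0.5% DMSO vehicle.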

[7] = read-out: Tumor necrosis factor receptor 1 (TNFRSF1A), TNFRSF1A (gene 7132); assay: LTEA_HepaRG_TNFRSF1A: Life Technologies and Expression Analysis (LTEA) Assay for Tumor necrosis factor receptor 1 (TNFRSF1A) using HepaRG (AID 2283535); conditions: mRNA level, 48 h; actives raise or lower the signal
Outline: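 Expression of TNFRSF1A in human HepaRG liver cells was measured by qRT-PCR 48 h after chemical dosing (maximum 100 uM). Bidirectional curve fitting used 0.5% DMSO as baseline.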

[8] = read-out: Thyroid Hormone Responsive (THRSP), THRSP (gene 7069); assay: LTEA_HepaRG_THRSP: Life Technologies and Expression Analysis (LTEA) Assay for Thyroid Hormone Responsive (THRSP) using HepaRG (AID 2283536); conditions: mRNA level, 48 h; actives raise or lower the signal
Outline: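 Differentiated HepaRG cells treated 48 h in serum-free induction medium with 8 half-log concentrations up to 100 uM (0.5% DMSO), duplicates. THRSP mRNA by TaqMan qRT-PCR normalised to ACTB, GAPDH, POLR2A; bidirectional fit versus DMSO.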

[9] = read-out: Cellular tumor antigen p53 (Homo sapiens) (UniProt P04637); assay: LTEA_HepaRG_TP53: Life Technologies and Expression Analysis (LTEA) Assay for Tumor Protein P53 (TP53) using HepaRG (AID 2283537); conditions: mRNA level, 48 h; actives raise or lower the signal
Outline: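 Read-out is TP53 transcript level by microfluidic qRT-PCR, normalised to three housekeeping genes and fitted bidirectionally against DMSO. Human HepaRG cells received compounds for 48 h, highest concentration 100 uM.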

[10] = read-out: UDP glucuronosyltransferase (UGT1A1), UGT1A1 (gene 54658); assay: LTEA_HepaRG_UGT1A1: Life Technologies and Expression Analysis (LTEA) Assay for UDP glucuronosyltransferase (UGT1A1) using HepaRG (AID 2283538); conditions: mRNA level, 48 h; actives raise or lower the signal
Outline: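 Readout is UGT1A1 transcript level by qRT-PCR, normalized to three housekeeping genes, after 48 h chemical treatment of HepaRG cells. Concentrations ran from 100 uM down in half-log steps with 0.5% DMSO, and gain or loss relative to DMSO was fitted.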

[11] = read-out: UDP glucuronosyltransferase (UGT1A6), UGT1A6 (gene 54578); assay: LTEA_HepaRG_UGT1A6: Life Technologies and Expression Analysis (LTEA) Assay for UDP glucuronosyltransferase (UGT1A6) using HepaRG (AID 2283539); conditions: mRNA level, 48 h; actives raise or lower the signal
Outline: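 Endpoint is UGT1A6 transcript induction or loss in a human liver cell line, quantified by TaqMan qRT-PCR 48 h after dosing. Concentrations ran from 100 uM downward in half-log steps in 0.5% DMSO; activity was fitted in both directions versus vehicle.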

[12] = TOX21_p53_BLA_p2_viability: Viability Assessment in the Tox21 HCT-116 p53 Agonism Beta-lactamase Assay, Phase 2 (AID 2283591; active = hit-call score of the fitted dose curve at least 0.9, where 1 is the maximum;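 also: compound exposure lasted 16 h at 37 °C; actives lower the ATP signal meaning cytotoxicity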)
Outline: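 HCT116 p53-bla cells, 4000/well, dosed after 5 h plating (217-fold dilution of DMSO stocks) and incubated 16 h at 37C. Viability taken as cellular ATP by CellTiter-Glo luminescence after 30 min RT; signal loss marks cytotoxicity.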

[13] = target: Cellular tumor antigen p53 (Homo sapiens) (UniProt P04637); assay: TOX21_p53_BLA_p2_ratio: Tox21 HCT-116 p53 Agonism Beta-lactamase Assay, Ratio, Phase 2 (AID 2283592; active = hit-call score of the fitted dose curve at least 0.9, where 1 is the maximum)
Chain of Cellular tumor antigen p53 (Homo sapiens) (P04637 whole entry, looked up): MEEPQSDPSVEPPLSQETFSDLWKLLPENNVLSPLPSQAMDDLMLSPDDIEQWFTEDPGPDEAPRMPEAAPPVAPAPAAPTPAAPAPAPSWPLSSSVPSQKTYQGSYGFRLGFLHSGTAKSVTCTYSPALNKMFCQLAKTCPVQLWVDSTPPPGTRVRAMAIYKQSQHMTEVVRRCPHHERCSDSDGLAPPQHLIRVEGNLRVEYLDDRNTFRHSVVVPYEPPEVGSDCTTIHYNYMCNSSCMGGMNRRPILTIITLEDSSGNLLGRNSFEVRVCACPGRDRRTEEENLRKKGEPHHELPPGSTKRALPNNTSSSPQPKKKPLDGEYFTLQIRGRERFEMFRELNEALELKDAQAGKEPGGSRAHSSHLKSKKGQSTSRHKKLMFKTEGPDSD
Outline: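 An inducible beta-lactamase reporter in HCT116 cells signals p53 pathway activation. After 16 h chemical exposure at 37C, cells load CCF4-AM substrate for 2 h at room temperature; activity is the cleaved/uncleaved emission ratio relative to DMSO.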

[14] = TOX21_p53_BLA_p3_viability: Viability Assessment in the Tox21 HCT-116 p53 Agonism Beta-lactamase Assay, Phase 3 (AID 2283593; active = hit-call score of the fitted dose curve at least 0.9, where 1 is the maximum;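 also: cells exposed to compound for 16 h before reading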)
Outline: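 HCT116 cells, 4000/well, dosed 5 h after plating by pin transfer (217-fold dilution from DMSO stock) and incubated 16 h at 37C, 5% CO2. Viability read as ATP luminescence with CellTiter-Glo after 30 min at room temperature.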

[15] = target: Cellular tumor antigen p53 (Homo sapiens) (UniProt P04637); assay: TOX21_p53_BLA_p3_ratio: Tox21 HCT-116 p53 Agonism Beta-lactamase Assay, Ratio, Phase 3 (AID 2283596; active = hit-call score of the fitted dose curve at least 0.9, where 1 is the maximum)
Outline: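 HCT116 p53-bla cells (4000/well) given compound in DMSO (217-fold dilution) after 5 h, incubated 16 h at 37C. CCF4-AM substrate 2 h at room temperature; 460/530 nm emission ratio, gain fitted against DMSO.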

[16] = read-out: Transforming Growth Factor (TGFB1), TGFB1 (gene 7040); assay: LTEA_HepaRG_TGFB1: Life Technologies and Expression Analysis (LTEA) Assay for Transforming Growth Factor (TGFB1) Transporter using HepaRG (AID 2283533); conditions: mRNA level, 48 h; actives raise or lower the signal
Outline: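 Expression change of TGFB1 in human HepaRG cells is measured after a 48 h chemical exposure, up to 100 uM in 0.5% DMSO vehicle. Curves are fitted in both directions relative to the DMSO baseline.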

[17] = read-out: X-box binding protein 1 (XBP1), XBP1 (gene 7494); assay: LTEA_HepaRG_XBP1: Life Technologies and Expression Analysis (LTEA) Assay for X-box binding protein 1 (XBP1) using HepaRG (AID 2283540); conditions: mRNA level, 48 h; actives raise or lower the signal
Outline: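 Human HepaRG monolayers receive test chemical for 48 h across an eight-point half-log series starting at 100 uM. XBP1 mRNA gain or loss is scored against DMSO by qRT-PCR.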

[18] = LTEA_HepaRG_LDH_cytotoxicity: Cytotoxicity Assessment in the Life Technologies and Expression Analysis (LTEA) Assay (AID 2283563; active = hit-call score of the fitted dose curve at least 0.9, where 1 is the maximum;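 as to AC50: LDH activity released into spent culture medium as a marker of cell death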)
Outline: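 Human HepaRG hepatic cells are treated with test chemicals for 48 h at up to 100 uM in 0.5% DMSO. Cytotoxicity is scored from medium LDH against the vehicle control.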

[19] = ATG_XTT_Cytotoxicity: Cytotoxicity Assessment in the Attagene TRANS-FACTORIAL HepG2 Assay (AID 2283584; active = hit-call score of the fitted dose curve at least 0.9, where 1 is the maximum)
Outline: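 Transfect HepG2 with GAL4-UAS reporter units, dose compound, incubate 24 h, then measure viable cell number by XTT. Fit concentration response against DMSO baseline.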

Measured: AC50

Chain of Signal transducer and activator of transcription 3 (Homo sapiens) (P40763 whole entry, looked up): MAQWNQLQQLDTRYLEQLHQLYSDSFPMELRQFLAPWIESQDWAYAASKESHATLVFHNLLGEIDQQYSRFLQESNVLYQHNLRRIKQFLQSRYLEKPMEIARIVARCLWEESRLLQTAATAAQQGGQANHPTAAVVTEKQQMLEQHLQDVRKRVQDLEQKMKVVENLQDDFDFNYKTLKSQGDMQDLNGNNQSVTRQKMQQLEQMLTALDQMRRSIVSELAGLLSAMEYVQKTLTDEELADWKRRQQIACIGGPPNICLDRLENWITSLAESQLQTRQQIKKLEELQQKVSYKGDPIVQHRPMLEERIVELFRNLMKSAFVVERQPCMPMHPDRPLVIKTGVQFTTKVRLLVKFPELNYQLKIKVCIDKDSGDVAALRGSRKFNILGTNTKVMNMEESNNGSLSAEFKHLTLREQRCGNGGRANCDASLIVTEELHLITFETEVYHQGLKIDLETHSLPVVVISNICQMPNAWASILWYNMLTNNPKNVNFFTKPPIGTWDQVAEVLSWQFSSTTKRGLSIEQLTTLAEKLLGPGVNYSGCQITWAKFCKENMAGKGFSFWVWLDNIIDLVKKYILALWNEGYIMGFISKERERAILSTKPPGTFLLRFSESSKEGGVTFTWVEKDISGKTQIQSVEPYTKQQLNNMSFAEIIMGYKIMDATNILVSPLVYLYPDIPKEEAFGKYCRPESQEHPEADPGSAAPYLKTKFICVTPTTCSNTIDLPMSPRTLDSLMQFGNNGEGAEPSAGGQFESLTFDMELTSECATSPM
Chain of Nuclear factor erythroid 2-related factor 2 (Homo sapiens) (Q16236 whole entry, looked up): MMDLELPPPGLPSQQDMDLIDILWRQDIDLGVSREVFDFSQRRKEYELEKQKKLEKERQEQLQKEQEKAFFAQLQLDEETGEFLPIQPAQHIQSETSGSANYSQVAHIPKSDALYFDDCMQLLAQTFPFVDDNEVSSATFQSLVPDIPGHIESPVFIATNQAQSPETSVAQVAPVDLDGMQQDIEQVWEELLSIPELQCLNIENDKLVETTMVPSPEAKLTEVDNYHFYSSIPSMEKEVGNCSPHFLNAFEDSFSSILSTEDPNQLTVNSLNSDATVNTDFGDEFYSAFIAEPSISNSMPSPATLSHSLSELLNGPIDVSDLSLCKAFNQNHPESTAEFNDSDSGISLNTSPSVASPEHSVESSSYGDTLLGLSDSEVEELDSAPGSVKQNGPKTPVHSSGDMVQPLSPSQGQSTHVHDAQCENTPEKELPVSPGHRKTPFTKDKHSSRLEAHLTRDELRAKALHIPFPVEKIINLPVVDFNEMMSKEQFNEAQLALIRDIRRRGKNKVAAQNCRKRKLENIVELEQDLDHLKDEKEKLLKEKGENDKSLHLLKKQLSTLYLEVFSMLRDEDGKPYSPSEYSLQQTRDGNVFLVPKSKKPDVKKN

CCOC(=O)CC(SP(=O)(OC)OC)C(=O)OCC (stereo not given)
not listed: [16] | [17] | [18] | [19]
inactive: all other assays above

CCOP(=O)(OCC)Oc1cc(C)nc(C(C)C)n1
not listed: [2] | [12] | [18] | [19]
inactive: all other assays above

CCCCN(CC)c1c([N+](=O)[O-])cc(C(F)(F)F)cc1[N+](=O)[O-]
active: [10] 32.2 µM
not listed: [12] | [17] | [18] | [19]
inactive: all other assays above

CCOP(=O)(NC(C)C)Oc1ccc(SC)c(C)c1 (stereo not given)
active: [10] 50 µM
not listed: [17]
inactive: all other assays above

CC(C)[C@H](C(=O)O[C@H](C#N)c1cccc(Oc2ccccc2)c1)c1ccc(Cl)cc1
active: [10] 23.8 µM
not listed: [12] | [15] | [16] | [18] | [19]
inactive: all other assays above

CCOP(=S)(OCC)SCCSCC
not listed: [3] | [14] | [18] | [19]
inactive: all other assays above

CCc1cnc(C2=NC(C)(C(C)C)C(=O)N2)c(C(=O)O)c1 (stereo not given)
inactive: [1] | [3] | [4] | [5] | [6] | TIMP1, TIMP1 (gene 7076) | [7] | [8] | [10] | [11]

C#CC(C)(C)NC(=O)c1cc(Cl)cc(Cl)c1
active: [10] 13 µM
not listed: [2] | [17] | [18]
inactive: all other assays above

CN(C)[C@@H]1C(=O)C(C(N)=O)=C(O)[C@@]2(O)C(=O)C3=C(O)c4c(O)cccc4[C@@](C)(O)[C@H]3[C@H](O)[C@@H]12
not listed: [2] | [9] | [12] | [13] | [14] | [15] | [16] | [17]
inactive: all other assays above

CCCCSP(=O)(SCCCC)SCCCC
active: [1] 78 µM
not listed: [2] | [14] | [16] | [18] | [19]
inactive: all other assays above

C=C(C)[C@H]1Cc2c(ccc3c2O[C@@H]2COc4cc(OC)c(OC)cc4[C@@H]2C3=O)O1
active: [1] 7.62 µM | [4] 12.3 µM | [5] 13.2 µM | [6] 7.78 µM | TIMP1, TIMP1 (gene 7076) 11.1 µM | [7] 50 µM | [8] 1.36 µM | [10] 23.7 µM | [11] 23.4 µM
inactive: [3] | [16] | [17]

CCOP(=O)(SC(C)CC)N1CCSC1=O (stereo not given)
not listed: [2] | [9] | [12] | [13] | [14] | [15] | [16] | [19]
inactive: all other assays above

CNC(=O)Oc1cccc2c1OC(C)(C)O2
not listed: [1] | [2] | [12] | [14] | [19]
inactive: all other assays above

CCCCOC(=O)c1ccccc1C(=O)O
active: [10] 17 µM
not listed: [2] | [14] | [17] | [18] | [19]
inactive: all other assays above

CCCOCC(=Nc1ccc(Cl)cc1C(F)(F)F)n1ccnc1
inactive: [1] | [19]
active: [3] 50 µM | [4] 15.8 µM | [5] 66.6 µM | [6] 92.4 µM | [16] 50 µM | TIMP1, TIMP1 (gene 7076) 88.9 µM | [7] 93.7 µM | [8] 19.1 µM | [9] 86.9 µM | [10] 3.03 µM | [11] 69 µM | [18] 78.9 µM | [12] 23.7 µM | [13] 39.9 µM | [14] 35.4 µM | [15] 68.1 µM

CNC(=O)ON=C(SC)C(=O)N(C)C
not listed: [2] | [16] | [17] | [19]
inactive: all other assays above
